Active and inactive are the calls of the source. Rule for the calls: active = hit-call score of the fitted dose curve at least 0.9, where 1 is the maximum; inactive = score below 0.9.

Read-out in this experiment: UDP glucuronosyltransferase (UGT1A6), UGT1A6 (gene 54578)
As to the kind of experiment: LTEA_HepaRG_UGT1A6: Life Technologies and Expression Analysis (LTEA) Assay for UDP glucuronosyltransferase (UGT1A6) using HepaRG (AID 2283539). The note with it: mRNA level, 48 h; actives raise or lower the signal. Here is the method: LTEA_HepaRG is a cell based, multiplexed-readout assay that uses HepaRG, a human liver cell line, with measurements taken at 48 hours after chemical dosing on a 96-well plate.LTEA_HepaRG_UGT1A6 is one of 102 assay component(s) measured in the LTEA HepaRG cell culture assay. It is a marker of NR mediated metabolism.Data from the assay component LTEA_HepaRG_UGT1A6 was analyzed into 1 endpoint. This assay endpoint, LTEA_HepaRG_UGT1A6, was analyzed with bidirectional fitting relative to DMSO as the negative control and baseline of activity. Using a type of inducible reporter, measures of mRNA induction for gain or loss-of-signal activity can be used to understand regulation of transcription factor activity. To generalize the intended target to other relatable targets, this assay endpoint is annotated to the transferase intended target family, where the subfamily is glucuronosyltransferase.
A total of 1060 chemcials from the ToxCast library were tested in eight-point concentration-response experiments. Cell culture and cytotoxicity assays were conducted at Thermo Fisher Scientific's Custom Services facility (Madison, WI). A single lot of human HepaRG cells (Thermo Fisher Scientific, Frederick, MD) was used for the cell culture experiments. 96-well format collagen type I coated plates of human HepaRG cells were prepared using established methods. Briefly, cryopreserved HepaRG cells were thawed, plated at a density of approximately 100,000 cells/well in HepaRG Thaw, Plate, and General Purpose media (HPRG770, Thermo Fisher Scientific), and incubated for 48 hours. 0.5% DMSO was selected as vehicle control to balance the requisite need of DMSO in HepaRG cultures to maintain differentiation (for example, baseline metabolism, proportions of hepatocytes vs. cholangiocytes), while enabling further hepatic receptor pathway activation (for example, PXR and CAR) in response to chemical exposure. 48 hours after plating, the culture medium was replaced with HepaRG Serum-Free Incudtion Media. Cells were exposed to each test chemical in duplicate and maintained in CO2 incubators for another 48 hours. Chemical plates were thawed to room temperature and 200x concentrations of treatment groups were prepared. 8-point conentration-reponse curves were made with the highest exposure at 100 uM, followed by half-log dilutions, all in 0.5% DMSO. Each test plate contained variouse controls, induction positive controls (1mM phenobarbital), cytotoxicity positive controls ([…] aflatoxin B1), vehicle controls (0.5% DMSO), and total lysis controls (0.5% DMSO). Cell morphology images were taken using an Essen IncuCyte FLR automated microscope, with six 96-well plates imaged in about 24 minutes. Images were captured and exported and JPEG files. Spent culture media was transfered to black-well plates for the LDH assay, and remaining media was sorted at -80 C for later use. Cells were treated with RLT buffer and frozen until shipped for gene expression analysis. Total RNA was isolated from the cell suspension in 75 uL of Buffer RLT (Qiagen, Germantown, MD 20874) by Quintiles/Expression Analysis (Durham, NC) using a custom isolation procedure. Total RNA from each plate well was transferred to a preamplification plate. Fluidigm's 96.96 Dynamic ArrayTM (Fluidigm, Amsterdam, the Netherlands) technology was used for gene expression analyses by quantitative reverse transcription polymerase chain reaction (qRT-PCR, performed by Quintiles/Expression Analysis, Durham, NC)89. Standard TaqManTM Assays (Applied Biosystems/ThermoFisher Scientific, Foster City, CA) were used to assess the expression of 93 genes selected based on their selectivity and sensitivity to important hepatic receptors known to be modulated by environmental chemicals; importance in human hepatocyte functionality; and hepatotoxicity. […]
Turning to `CN(C[C@@H](CC[N+]12CCC(C3CCCCC3)(CC1)CC2)c1ccc(Cl)c(Cl)c1)C(=O)c1cc(C(F)(F)F)cc(C(F)(F)F)c1`, the AC50 is 1.66 µM (active).

Take `Oc1ccccc1`: the call was inactive.

For the molecule `CCCCCCCCCCCCO`, the call was inactive.

As for `CC[C@@H]1C[C@H](N(Cc2cc(C(F)(F)F)cc(C(F)(F)F)c2)C(C)=O)c2cc(C(F)(F)F)ccc2N1C(=O)OC(C)C`, the call was inactive.

On to `CCCC(=O)OCCC(C)C`, for which the molecule was classed as inactive.

With `Cc1cc2c(cc1C(F)(F)F)N(C(=O)Nc1ccc(Oc3cccnc3C)nc1)CC2`, the AC50 is 76.1 µM (active).

`COc1cccc([C@H](O)C2CCN(CCc3ccc(F)cc3)CC2)c1OC`: the molecule was classed as inactive.

For the molecule `CC(C)(C)c1cc(/C=C2\SC(N)=NC2=O)cc(C(C)(C)C)c1O`, the AC50 is 22.1 µM (active).

Consider `Cc1ccc2oc(CN(Cc3ccccc3)C(=O)Nc3c(F)cc(F)cc3F)c(-c3ccc(Cl)cc3)c2c1`, for which the molecule was called inactive.

For the molecule `Cc1ccc(C(C)C)cc1`, the molecule was called inactive.

Consider `Cc1oc2c(NC(=O)c3c(Cl)cccc3Cl)cccc2c1C(C)(C)O`, for which the AC50 is 46.9 µM (active).

Consider `CC(C)(C)c1csc(-c2cc3cc(OCc4ccccc4CC(=O)O)ccc3o2)n1`, for which the AC50 is 77.2 µM (active).

`C[C@]12CC[C@@H]3c4ccc(O)cc4CC[C@H]3[C@@H]1CCC2=O`: the molecule was called inactive.

Turning to `CCCCCCCC[Si](OCC)(OCC)OCC`, the call was inactive.

As for `O=c1[nH]sc2ccccc12`, the result was inactive.

As to `O=C(O)c1ccccc1C(=O)OCc1ccccc1`, the result was inactive.

Consider `OC12N=C(c3ccccc3)SC1Cc1cc(Cl)ccc12` (stereo not given), for which the molecule was classed as inactive.

Turning to `CCCCCCCCOc1ccc(C(=O)c2ccccc2)c(O)c1`, the call was inactive.

`CCCCCCCCCC(=O)O`: the call was inactive.

Take `Cc1cc(F)ccc1-c1cc(N2CC[C@@H](O)[C@H]2CO)ncc1N(C)C(=O)C(C)(C)c1cc(C(F)(F)F)cc(C(F)(F)F)c1`: the molecule was called inactive.

As for `CN1C(=O)N(c2ccccc2Br)Cc2cnc(Nc3ccc4c(c3)OCC(CO)O4)nc21` (stereo not given), the AC50 was 81.5 µM (active).

On to `O=C=NCCCCCCN=C=O`, for which the result was inactive.

For `CCN(Cc1cccc(S(=O)(=O)O)c1)c1ccc(C(=C2C=CC(=[N+](CC)Cc3cccc(S(=O)(=O)O)c3)C=C2)c2ccccc2S(=O)(=O)[O-])cc1`, the molecule was classed as inactive.

Take `O=C(O)Cc1cc(I)c(Oc2ccc(O)c(I)c2)c(I)c1`: the AC50 is 77.9 µM (active).

On to `Oc1ccc2ccccc2c1`, for which the molecule was called inactive.

As for `COc1ccc2cc(S(=O)(=O)N[C@H](CC(=O)N[C@H](Cc3ccc(CN4[C@H](C)CCC[C@@H]4C)cc3)C(=O)N(C)C(C)C)c3ccc4c(c3)OCO4)ccc2c1`, the AC50 is 23.2 µM (active).

Turning to `O=C1O[C@H]([C@@H](O)CO)C(O)=C1O`, the outcome was inactive.

In the case of `O=C1CCC(C2CCCCC2)CC1`, the result was inactive.

Consider `CCOC(=O)O[C@H](C)OC(=O)c1ccc2c(c1)cc(C(=O)NC1CCN(C(C)C)CC1)n2Cc1cc(-c2ccc(Cl)s2)on1`, for which the molecule was called inactive.

As for `CN(C)C(=O)C1(N2CCCCC2)CCN(CC[C@@]2(c3ccc(Cl)c(Cl)c3)CN(C(=O)c3ccccc3)CCO2)CC1`, the AC50 is 25.7 µM (active).

As to `NCc1cccc(C2CCN(C(=O)c3ccc(C#Cc4ccccc4F)o3)CC2)c1`, the AC50 is 93.1 µM (active).

For the molecule `CC1=CC(=O)/C(=C(/C)O)C(=O)O1`, the molecule was called inactive.

Regarding `CCCCCc1ccc(N)cc1`, the molecule was called inactive.

As for `O=C(Nc1ccc(Cl)cc1)Nc1ccc(Cl)c(Cl)c1`, the AC50 is 13.5 µM (active).

Turning to `C[C@]12CC[C@@H]3c4ccc(O)cc4CC[C@H]3[C@@H]1CC[C@H]2O`, the outcome was inactive.

On to `CO[C@H]1/C=C/O[C@@]2(C)Oc3c(C)c(O)c4c(O)c(c(/C=N/N5CCN(C)CC5)c(O)c4c3C2=O)NC(=O)/C(C)=C\C=C\[C@H](C)[C@H](O)[C@@H](C)[C@@H](O)[C@@H](C)[C@H](OC(C)=O)[C@@H]1C`, for which the result was inactive.

Take `O=c1c(-c2ccc(O)cc2)coc2cc(O)cc(O)c12`: the molecule was classed as inactive.

As to `CC1(C)NC(=O)N(c2ccc([N+](=O)[O-])c(C(F)(F)F)c2)C1=O`, the molecule was called inactive.

For `CCCCOC(=O)CC(CC(=O)OCCCC)(OC(C)=O)C(=O)OCCCC`, the outcome was inactive.

Regarding `O=C1c2ccccc2C(=O)N1CCc1noc(-c2ccc(CN3CCCCCC3)s2)n1`, the result was inactive.

As a reminder, the AC50 is the midpoint of the concentration-response curve, whichever way the signal moves.

These data come from PubChem BioAssay (EPA / NIEHS).
